From PubChem BioAssay (NCATS)
Records with an inconclusive call do not appear. Entries that show only a call come without a potency. Active and inactive are the calls of the source. The call rests on the fitted dose curve; in most records, active means well fitted inhibition curve with a large enough effect; inconclusive means small, poorly fitted or top-dose-only effect; inactive means no such curve, though single readings can be large or run the other way.

system: Zika virus NS2B-NS3 protease (linked construct); experiment: Primary screen NINDS Rhodamine qHTS for Zika virus inhibitors (AID 1347160); details: purified NS2B-NS3 protease, Rhodamine110 substrate fluorescence; series mostly up to 57.1 µM; further: nearly all actives have a fitted effect of over 55% in size
How it was run: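 Purified NS2B-NS3 protease with the NS2B hydrophilic domain joined by a flexible linker (25 nM) in 10 mM Tris-HCl pH 8.0, 0.01% Tween 20, preincubated 15 min at RT with compound; Rhodamine110 peptide substrate 1.5 µM; fluorescence change over 15 min; 4-parameter Hill fit.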

SMILES	Potency
CCC(C)(O)C(O)C(=O)OCc1ccc(O[C@@H]2O[C@H](CO)[C@@H](O)[C@H](O)[C@H]2O)c(OC)c1 (stereo not given in full)	inactive
COc1cc(N2CCC(N(C)C)CC2)ccc1Nc1ncc(Cl)c(Nc2ccccc2P(C)(C)=O)n1	inactive
CC(=O)OC[C@]12[C@H](OC(C)=O)C(=O)[C@@H]3[C@@H](OC(C)=O)[C@@]14O[C@@]3(C)COC(=O)c1cccnc1[C@@H](C)[C@H](C)C(=O)O[C@@H]([C@H](OC(C)=O)[C@@H]2OC(C)=O)[C@]4(C)O	inactive
C=C1C(OC(C)=O)C(=O)C2C(C)(C)C(OC(C)=O)CCC2(C)C1CC(OC(C)=O)/C(C)=C/COC(C)=O (stereo not given)	inactive
COC(=O)[C@@]1(O)C=CC[C@@H]2[C@@]3(C)C[C@@H](c4ccoc4)OC(=O)[C@H]3CC[C@]21C	inactive
CCC(CC)n1ccc2c(C(=O)NCc3c(C)cc(C)[nH]c3=O)cc(C#N)cc21	inactive
C[C@@H]1O[C@@H](O[C@H]2[C@H](OC(C#N)c3ccc(O)cc3)O[C@H](CO)[C@@H](O)[C@@H]2O)[C@H](O)[C@H](O)[C@H]1O (stereo not given in full)	inactive
O=C(O)C[C@H](O)C[C@H](O)/C=C/c1c(C2CC2)nc2ccccc2c1-c1ccc(F)cc1	inactive
O=C(O)[C@H]1CCCC[C@H]1C(=O)N1CCc2ccccc2[C@H]1CN1C(=O)c2ccccc2C1=O	inactive
Cc1ccc(Sc2cncc3sc(C(N)=O)cc23)cc1	inactive
C=C1CC/C=C(/CO)C(=O)C[C@@H]2[C@@H]1CC2(C)C	inactive
CCN(c1cc(C#CCN2CCOCC2)cc(C(=O)NCc2c(C)cc(C)[nH]c2=O)c1C)C1CCC(N(C)CCOC)CC1 (stereo not given)	inactive
CC(C)C(C#N)O[C@@H]1O[C@H](CO[C@@H]2OC[C@](O)(CO)[C@H]2O)[C@@H](O)[C@H](O)[C@H]1O (stereo not given in full)	inactive
CC(C)=CCC[C@](C)(O[C@@H]1O[C@H](CO[C@@H]2OC[C@@H](O)[C@H](O)[C@H]2O)[C@@H](O)[C@H](O)[C@H]1O)[C@H]1CC[C@]2(C)[C@@H]1[C@H](O)C[C@@H]1[C@@]3(C)CC[C@H](O[C@@H]4O[C@H](CO)[C@@H](O)[C@H](O)[C@H]4O[C@@H]4O[C@H](CO)[C@@H](O)[C@H](O)[C@H]4O)C(C)(C)[C@@H]3CC[C@]12C	inactive
CNc1nc(Nc2cnn([C@H]3CCN(C4COC4)C[C@@H]3F)c2Cl)ncc1C(F)(F)F	inactive
